Experimental findings from PMC4552634, “A New Set of Chemical Starting Points with Plasmodium falciparum Transmission-Blocking Potential for Antimalarial Drug Discovery” (PLoS ONE, 2015) are described below.

The campaign covered roughly 13,000 compounds. About 3,200 (25%) showed an effect of 50% or more. The list shows a part of the results.

The assay deals with P. falciparum stage V gametocytes. More on the design: BacTiter-Glo ATP luminescence viability of purified stage V gametocytes in 384-well plates, per cent inhibition versus DMSO. As to conditions: 48 h, 5 µM; inhibitor.
Turning to `Cc1ccccc1C1CCN(c2ccc(C(=O)Nc3ccc(F)cc3)cn2)CC1` [TCMDC-134611], the “% Inhibition” value is 39.85%.
For `CC[C@H](C)CNC(=O)c1cccc(-c2cccc(CN3CCC(N4CCCC4)CC3)c2)n1` [TCMDC-134224], the “% Inhibition” value is 16.22%.
Regarding `Cc1nnc(Sc2ncnc3scc(-c4ccc(F)cc4)c23)s1` [TCMDC-125239], the “% Inhibition” value worked out at 77.07%.
In the case of `CC(C)(C)c1ccc(C(=O)NC2CCC(CCN3CCc4ccc(S(C)(=O)=O)cc4CC3)CC2)cc1C(F)(F)F` (stereo not drawn) [TCMDC-141428] it was -32.14%; in that of `COc1ccc2nccc([C@@H](O)CN3CCC(NCCOc4cccc(C(F)(F)F)c4)CC3)c2c1` [TCMDC-140507], 58.71%.
Regarding `CCCNC(=O)c1cncc(-c2cccc(CNC3Cc4ccccc4C3)c2)c1` [TCMDC-134220], the “% Inhibition” value came out at -28.4%.
In the case of `COc1ccccc1CCNc1nc(C)cc(N[C@@H](Cc2ccccc2)C(=O)NCCOc2ccccc2)n1` [TCMDC-134862] it was 100.5%; in that of `CN(C)Cc1cccc(-c2ccc(NC(=O)c3ccc4c(=O)n(Cc5ccoc5)cnc4c3)cc2)c1` [TCMDC-132369], 14.65%.
In the case of `COc1ccc2ncc(F)c(CCN3CC[C@H](NCc4cc(C#N)c5c(c4)OCCO5)[C@H](O)C3)c2c1` [TCMDC-136207] it was -10.98%; in that of `CC(C)CN1C(=O)c2ccc(C(=O)Nc3nccs3)cc2C1=O` [TCMDC-125773], -2.752%.
`Cc1nc2ccc(NC(=O)Nc3ccnc4ccc(C(F)(F)F)cc34)cc2o1` [TCMDC-139534]: the “% Inhibition” value was -18.3%.
In the case of `COc1cc(F)c2ncc(Cl)c(CCN3CCC(NCc4ccc5c(c4)NC(=O)CS5)CC3)c2c1` [TCMDC-135620] it was 12.4%.
On to `S=C(NN=Cc1ccccn1)NC1CC2C=CC1C2` (stereo not drawn) [TCMDC-125752], for which the “% Inhibition” value is recorded as 132.2%.
`CCCCCCCCN1CCN(CCCCCCNc2c3ccccc3nc3ccccc23)CC1` [TCMDC-138015]: the “% Inhibition” value is 122.1%.
Regarding `CN1CCCc2ccc(NC(=O)C=Cc3ccc(-c4ccc(F)cc4F)o3)cc2C1` [TCMDC-134124], the “% Inhibition” value is on record as 39.53%.
The result for `Cc1[nH]c(C)c(-c2ccc(-c3ccc(F)cc3)cc2)c(=O)c1Br` [TCMDC-137421] reads 28.52%; that for `CCN1CCC(N(Cc2ccc(-c3ccc(C(F)(F)F)cc3)cc2)C(=O)Cn2c(CCc3cccc(F)c3F)cc(=O)c3ccc(OCc4ccccc4)cc32)CC1` [TCMDC-141292], 107.3%.
In the case of `Cc1ccc(C(=O)Cn2nc(-c3ccc(C)c(S(=O)(=O)N4CCCCC4)c3)ccc2=O)cc1` [TCMDC-124714], the “% Inhibition” value is 32.41%.
In the case of `CC(CNC(=O)c1cc2c(Cl)cc(Cl)cc2[nH]1)CNc1cc(=O)c2ccccc2[nH]1` (stereo not drawn) [TCMDC-140624] it was -21.72%.
As to `Cc1cc(CN2CCC(C(=O)Nc3ccc(-c4nc5ccccc5[nH]4)cc3)CC2)oc1C` [TCMDC-124612], the “% Inhibition” value was -34.2%.
In the case of `CC(C)C[C@@H](/C=N/N1CC(=O)NC1=O)NC(=O)[C@H](CC(C)C)NC(=O)c1ccc(OCCN2CCOCC2)cc1` [TCMDC-136200] it was 6.414%; in that of `CCCCCN1CCN(Cc2cccc(NC(=O)c3ccc(Cl)c(Cl)c3)c2)CC1` [TCMDC-134616], -65.82%.
`CC(C)(CNCc1ccc(C(F)(F)F)cc1)c1nc(-c2ccc(Cl)c(O)c2)c(-c2ccnc(N)n2)[nH]1` [TCMDC-141162]: the “% Inhibition” value was found to be 38.42%.
In the case of `CC(C)CCOc1ccc(NC(=O)c2cccs2)cc1` [TCMDC-125121] it was 83.04%; in that of `Cc1cnc(NCCc2ccc(F)cc2)nc1NCCC(=O)Nc1ccccc1` [TCMDC-134850], 59.7%.
With `COc1ccc2ncc(F)c(CCN3CCC(CNCc4cccc5c4OCO5)CC3)c2n1` [TCMDC-135851], the “% Inhibition” value is listed as -2.329%.
In the case of `COc1cc2nc(N3CCC(CNC(=O)c4ccc(-c5cccc(C#N)c5)cc4)CC3)nc(N)c2cc1OC` [TCMDC-138730] it was 76.59%.
In the case of `CN(CCO)Cc1ccc(-c2ccc(NS(=O)(=O)c3cccc4cccnc34)cc2)cc1` [TCMDC-136473] it was -2.439%; in that of `COC(=O)c1ccc(CC(C)NCC(O)c2cccc3ccccc23)cc1` (stereo not drawn) [TCMDC-131432], 16.03%.
As for `FC(F)(F)COc1ccc(CNCCCCCCNCc2ccc(OCC(F)(F)F)c3ccccc23)c2ccccc12` [TCMDC-137853], the “% Inhibition” value was found to be 131%.
The result for `CC(C)N1CCC(N(Cc2ccc(-c3ccc(C(F)(F)F)cc3)cc2)C(=O)Cn2c(SCc3cccc(F)c3F)cc(=O)c3c2CCC3)CC1` [TCMDC-141320] reads 98.3%.
The result for `COc1ccc(N2CCN(CCCCNC(=O)c3ccc(NC(=O)c4ccc(C(F)(F)F)cc4)cc3)CC2)c(OC)c1` [TCMDC-138132] reads -49.13%; that for `Cc1cc(C2CCN(CCCCNC(=O)c3ccc(NC(=O)c4ccc(Cl)cc4)cc3)CC2)c(C)cc1OCc1ccncc1` [TCMDC-138308], 71.5%.
The result for `CC[C@H]1CN2CC[C@H]1C[C@H]2[C@H](O)c1cc(-c2ccc(Cl)c(Cl)c2)nc2ccc(OC)cc12` [TCMDC-141216] reads 98.02%; that for `CCOc1cc(CC)ccc1C1CCN(CCN2CCC(NC(=O)c3ccc(-c4ccc(C(C)=O)cc4)cc3)CC2)CC1` [TCMDC-138882], -11.21%; that for `CC(C)C[C@@H](/C=N/N1CCNC1=O)NC(=O)[C@H](CC(C)C)NC(=O)c1ccc(OCCN2CCOCC2)cc1` [TCMDC-136227], 6.84%.
Regarding `O=C(Nc1ccc(Cn2ncc(N3CCCNCC3)c(Cl)c2=O)cc1)Nc1cccc(Oc2ccccc2)c1` [TCMDC-133316], the “% Inhibition” value was determined as 4.228%.
In the case of `COC(=O)CCCCOc1c(OC)cc(Cc2cnc(N)nc2N)cc1OC` [TCMDC-137353] it was 24.77%; in that of `O=C(NCCCCN1CCC(c2ccc3ccccc3c2)CC1)c1ccc(NC(=O)c2ccc(Cl)cc2)cc1` [TCMDC-138378], -9.216%; in that of `Cc1ccc(-n2nc(-c3ccccc3)c3cc(C(=O)NCCN)sc32)cc1` [TCMDC-124776], 110.1%.
As for `CCc1cn2c3c(cc(C(=O)N[C@@H](Cc4ccccc4)[C@H](O)CNC4CCCCC4)cc13)N(C)S(=O)(=O)C2` [TCMDC-135389], the “% Inhibition” value is reported as 12.74%.
The result for `COc1ccc(F)cc1-c1ccc(C(=O)N2CCCN(c3ccc(C(F)(F)F)cn3)CC2)cc1` [TCMDC-133384] reads -50.34%; that for `COc1ccc2nccc([C@@H](O)CN3CCC(NC(=O)c4[nH]c5ccccc5c4-c4ccccc4)CC3)c2c1` [TCMDC-141034], -42.03%; that for `CCn1c(Sc2ccc([N+](=O)[O-])c(C#N)c2)nnc1-c1ccc(Cl)cc1` [TCMDC-135235], 96.27%.
In the case of `Cc1ccc(NC(=O)Nc2ccc(Cl)c(C(F)(F)F)c2)cc1-c1ccc(C(=O)NCCN2CCOCC2)cc1` [TCMDC-133589] it was 4.722%; in that of `COc1cccc(C(=O)NCCOc2ccccc2)c1Oc1ccccc1` [TCMDC-141238], 4.712%; in that of `CN(C)CCCn1c(C(=O)OC(c2ccccc2)c2ccccc2)cc2cc(OCc3ccccc3)ccc21` [TCMDC-138114], 99.58%.
The result for `COc1cccc(NC(=O)Nc2ccc(Nc3nc(C)cc(N(C)C)n3)cc2)c1` [TCMDC-124959] reads 26.66%; that for `CN1CCN(c2ccnc3ccc(NC(=O)Nc4ccc5c(c4)CCCC5=O)cc23)CC1` [TCMDC-139261], -6.438%.
For the molecule `O=C(c1ccc([N+](=O)[O-])o1)N1CCC(Cc2ccc(C(F)(F)F)cc2)CC1` [TCMDC-124805], the “% Inhibition” value was determined as 110.5%.
As for `O=C(Nc1ccnc(-c2cccnc2)n1)c1cc(C(F)(F)F)cc(C(F)(F)F)c1` [TCMDC-124516], the “% Inhibition” value is 40.18%.
The result for `Cc1ccc2c(=O)c3cc(C)ccc3[nH]c2c1` [TCMDC-138194] reads 58.3%.
